Measurements: ChEMBL document CHEMBL4513216, “Probing the Open Global Health Chemical Diversity Library for Multistage-Active Starting Points for Next-Generation Antimalarials” (ACS Infect Dis, 2020)
In all, about 65,000 compounds went through this assay and about 2,100 (3.2%) showed an effect of 50% or more. The median lay at about -52%. For the sample, strong results were picked, then their nearest neighbours and some compounds at random.

tested on: Plasmodium falciparum; assay: Screen against P. falciparum Asexual Blood Stage (ABS), at 5uM; format: functional, Dd2; conditions: tested at 5 uM

Structure (SMILES)	INHIBITION [%]
c1ccc(-c2ncc3c(n2)C2(CCN(CC4CC4)C2)COC3)cc1 (stereo not drawn)	32
CN(C)C[C@]12COC[C@H]1CN(Cc1ccc3ccccc3n1)C2	27.2
Cc1cc(C(=O)NCC(=O)N2CCOCC2)nn1C(C)(C)C	-113
CC(O)CN1CCN(C(=O)Cc2ccccc2Cl)CC1 (stereo not drawn)	-179
Cc1ccccc1C1(CN)CCCCC1	91
CCCc1nc(N(C)CCN2CCCCCC2)c2cnn(C)c2n1	92.9
CC(C)(C)c1cn2c(n1)C(CNCc1ccccn1)CCC2 (stereo not drawn)	92.9
Cc1c(C(C)NCC2CCCC2)cnn1-c1ccc(F)cc1F (stereo not drawn)	71.9
Cc1ccc(OCC(=O)N2CCN[C@H]3CS(=O)(=O)C[C@H]32)cn1	-103
CN(C)C(=O)N1CCC2(C1)CN(c1cccnc1)C(=O)CN2C (stereo not drawn)	-35.4
COCCn1cncc1CN1CCC(C(C)=O)(c2ccccc2)CC1	-20.6
O=C1[C@H]2CN(Cc3cccs3)C[C@H]2CN1c1cncnc1	-85.7
Cc1cc(CN2C[C@@H]3COC[C@]3(CNC(=O)N3CCCC3)C2)no1	-22.5
Cc1nccc([C@@H]2C[C@@H]3CCN(Cc4cccs4)C[C@H]3O2)n1	-92.1
O=C(NCc1ccccn1)[C@H]1COC[C@H]2CN(CC3CC3)C[C@H]21	-35.7
c1ccc(CN2C[C@@H]3OCCN(CC4CCCO4)[C@@H]3C2)nc1 (stereo partly drawn)	-0.326
COCC(C)NC(=O)c1cn(C(C)(C)C)c2ncccc12 (stereo not drawn)	-120
CCC(=O)NCC(=O)NCC1(c2c(F)cccc2F)CCCC1	73.7
CSc1ccc(-c2nc(CN3CCC(CN)C3)c(C)o2)cc1 (stereo not drawn)	83.05
Cc1nc[nH]c1CN(C)CC1CCCN(CCc2ccc(Cl)cc2)C1 (stereo not drawn)	82.9
Cc1cccc(-c2ncc(CNC(C)Cc3ncccc3C)cn2)c1 (stereo not drawn)	-7.12
COc1cccc(CN2CCN3C(=O)NC[C@H]3C2)n1	-90.1
COc1cc(CNC(C)Cn2ccnc2)cc2c1OCCO2 (stereo not drawn)	-34
N#Cc1ccc(CNCC2(c3ccccc3)CCOCC2)cc1	83
CN(C)CCNC(=O)[C@H]1C[C@H]2CN(c3ncccn3)C[C@H]2N1C	-64.2
Cc1ccc(CN2Cc3nnn(C)c3C(COCCN(C)C)C2)s1 (stereo not drawn)	73.9

Structure (SMILES)	INHIBITION [%]
O=C(c1cccnc1)N1CCO[C@@H]2CNC[C@@H]21	-20.6
Cc1cccnc1CC(C)NC1CCSCC1 (stereo not drawn)	23.6
CC(C)c1cc(N2CCC3(CC2)CN(C)CCN3C)ncn1	-11.3
c1cnc(N2CCO[C@@H]3CN(Cc4ccoc4)C[C@@H]3C2)nc1	-30.5
CCN1CCC2(CC1)CC(NCc1cccs1)c1ccccc1O2 (stereo not drawn)	85.8
Cc1c(C2SCC(=O)Nc3c2c(O)nn3C2CCCCC2)cnn1C (stereo not drawn)	-53.5
COCCN1CCN(Cc2ccoc2)Cc2cccnc21	21
O=C(c1cccnc1)N1C[C@@H]2OCCN(CCN3CCCC3)[C@@H]2C1	-134
c1cncc(OC[C@@H]2CC[C@H]3[C@H](CCN3Cc3cccs3)O2)c1	-15.5
CC(=O)c1cc(C(=O)N2CC[C@H]3CC[C@@H](C2)N3C)c(=O)[nH]c1C	-102
c1cnc(N2CCCC3(CCN(CC4CCC4)C3)C2)nc1 (stereo not drawn)	53.9
CN(C)CCN1CCN(Cc2ccco2)Cc2cccnc21	11.9
Cc1ccc(C(=O)N2C[C@H]3CNC[C@H]3C2)cn1	-104
N#Cc1cccc(N2CCCC3(CNCCO3)C2)n1 (stereo not drawn)	-104
CCCNc1cc(-c2c[nH]nc2C2CCN(C(=O)C3CCC3)C2)ccn1 (stereo not drawn)	92.5
Cn1cc(CN2CCN3C[C@H](Oc4cccnc4)C[C@H]3C2)cn1	-50.7
CCN1CCOCC2(C1)CN(C(=O)c1c(C)noc1C)CCO2 (stereo not drawn)	-31
CC(NCCc1nccn1Cc1ccccc1)c1ccsc1 (stereo not drawn)	83.5
CCOc1ccc(CNCCCn2ccnc2)cc1Cl	87.7
Fc1ccc(Cc2cnc(C3CCCN3)cn2)cc1 (stereo not drawn)	45.6
O=C(NCC(=O)N1CCC2(CC1)OCCO2)c1ccoc1	-196
CN1CCCC1CNC(=O)CCCOc1cccc(Br)c1 (stereo not drawn)	71.7
Fc1cccc(CN2CCC(c3cc4ncccc4cn3)CC2)c1F	89.4
CCn1ccnc1CN1CCCN(C(=O)Cc2ccc(C)cc2)CC1	-118
Cn1cccc1CNCC1CCCn2cc(C(C)(C)C)nc21 (stereo not drawn)	75.7
c1ccc(COC[C@H]2CC[C@H]3[C@H](CCN3Cc3cccs3)O2)nc1	-43.6

Structure (SMILES)	INHIBITION [%]
Cn1ccnc1CN1CCC2(CC(=O)N(c3ccccn3)C2)C1 (stereo not drawn)	-145
CC(=O)N1CC2(CCNCC2)c2cc(Cl)ccc21	3.4
Cc1cccc(CN2CCCC[C@H]3CN(c4ncccn4)C[C@H]32)c1	-35.2
COc1cc(C)c(CN2CCC3(CC2)[C@H](O)C[C@@H]3OCCN)cc1C	77.2
Cc1cc(C)n(C2CN(CC(O)c3cc(F)ccc3F)C2)n1 (stereo not drawn)	84.7
Cc1cc(Cl)ccc1C(=O)C1CCCN(Cc2cnc(N(C)C)s2)C1 (stereo not drawn)	-28.8
COc1cccc(CN2CCC(CO)(Cc3ccc(Cl)cc3)CC2)c1O	89.5
Cc1ccccc1C1(CN)CCOCC1	36.4
Cc1nc(N)nc(C)c1CC(=O)N1CCCN(CC2CC2)C(C(C)C)C1 (stereo not drawn)	-198
CN[C@@H]1CCC[C@@H](Oc2ccccc2Oc2ccc(C)cc2)[C@@H]1O	90.3
Cc1ccc(CN2CCN(C)c3ncccc3C2)o1	-75.5
COc1cccc(C2=CCN(CCN3CCCC3=O)CC2)c1	12.8
COCc1cn(C[C@H]2C[C@@H]3CCN2C[C@@H]3C(=O)N2CCOCC2)nn1	-65.4
Cc1cc(CN2C[C@@H]3COC[C@]3(CNC(=O)c3ccco3)C2)no1	-65.1
Cc1nnc(N2CCNCC2)c(C(N)=O)c1C	-11.3
CC(C)c1cc(C(=O)N2CCCC3(CCNC3)C2)no1 (stereo not drawn)	-75.8
CN(Cc1cc(Cl)cc2cccnc12)CC1CCN(CCO)CC1	88.7
Cc1n[nH]c2c1C(c1ccc(Br)cc1)SCC(=O)N2 (stereo not drawn)	-33.1
Cc1cc(CC(C)NC2CCN(CC(C)C)CC2)[nH]n1 (stereo not drawn)	-57.2
CC(O)CN1CCC(CNCc2ccc(OC(F)(F)F)cc2)CC1 (stereo not drawn)	86.9
Clc1cccc2c3c([nH]c12)CCN(Cc1cc2n(n1)CCCNC2)C3	89.7
CCCOc1ccc2ccccc2c1CN1CC[C@@]2(O)CCNC[C@H]2C1	93.2
O=C(Nc1ccccc1)C1=NOC2(CCCNC2)C1 (stereo not drawn)	-22.7
COc1cc(C2SCC(=O)Nc3ccsc32)cc(OC)c1OC (stereo not drawn)	-0.914
Cc1noc(C)c1CN1C(=O)[C@@H]2CC[C@H]1CN(Cc1nccs1)C2	-122
Cc1nc(CO[C@@H]2CC[C@H]3[C@H]2OCCN3Cc2cccnc2)cs1	-22.1

Structure (SMILES)	INHIBITION [%]
CC/C=C(/C)C(=O)NS(=O)(=O)c1ccc(C#N)c(C(F)(F)F)c1	-159
COCCN(Cc1ccccc1Cl)c1nc(CCN)nc2ccccc12	89.5
CCN(C)c1nccc(N2CCN[C@H]3CS(=O)(=O)C[C@H]32)n1	-58.4
CCn1ccnc1CN1CCCC1C(=O)Nc1nccs1 (stereo not drawn)	85
CC(C)=CCN1C(=O)[C@@H]2CC[C@H]1CN(Cc1cccnc1N)C2	-11.1
Cc1cc(C(F)(F)F)cc(=O)n1CCn1cc(Cl)cn1	18.5
COc1ccc(CCN)cc1-c1ccc(C(N)=O)cc1	10.7
COc1cc2nc(NCc3scnc3C)nc(N)c2cc1OC	89.8
CNCC[C@H]1CC(C)(C)Oc2ccc(OCC3CC3)cc21	76.1
CS(=O)(=O)NCc1cncc2c1CCN(CC1CCOC1)C2 (stereo not drawn)	-80.3
Cn1cc(CN2C[C@@H]3OCCN(c4ncccn4)[C@@H]3C2)cn1	-106
Nc1cc(-c2c[nH]nc2C2CCCN2CCCc2ccccc2)ccn1 (stereo not drawn)	77.3
CS(=O)(=O)N1CCOCC2(CN(Cc3ccccn3)CCO2)C1 (stereo not drawn)	-46.3
Cc1ccc(N2CCO[C@H]3CN(Cc4cccs4)C[C@H]32)nn1	-11.3
COCC1CC2(CCN(Cc3ccoc3)CC2)CN1C(C)C (stereo not drawn)	71.6
Cc1nc(-c2cc(Cl)cc3c2OC(CN)C3)c[nH]1 (stereo not drawn)	94.4
COc1cccc(CNC(C)Cn2cccn2)c1OC (stereo not drawn)	-22.3
N#Cc1cccnc1NCCNC(=O)N1CCN2CCCCC2C1 (stereo not drawn)	-90.5
O=S1(=O)NCC2(CCNCC2)COc2ccccc21	-55.2
COc1ccc(-n2cccn2)c(CN2CCOCC(CN(C)C)C2)c1 (stereo not drawn)	78.4
Cc1ccc2c(c1)CN(C(=O)c1cccs1)C(CN(C)C)CO2 (stereo not drawn)	77.3
CC(C)c1nccc([C@H]2C[C@@H]3CCN(Cc4ccoc4)C[C@H]3O2)n1	-81.1
Cc1noc(C)c1CN1C[C@@H]2CN(C(=O)c3cscn3)C[C@@H]2C1	-82.3
Cc1cc(Oc2ccc(NC(=O)C3CC3)cc2)cc(C2CCNCC2)n1	87.8
CC(C)C(=O)N1CCCC2(CCCN2Cc2cccnc2)C1 (stereo not drawn)	-13.9
